Several values for one entry are separate records, joined by “and”; a condition that tells them apart may be missing. Identical values can stand only once. Unmarked numbers belong to inactive results. Calls follow the shape of the dose curve; as a rule, active = well fitted activation curve with a large enough effect; inconclusive = small, poorly fitted or top-dose-only effect; inactive = flat fitted curve, though single readings scatter.
The compounds below were run against Peroxisome proliferator-activated receptor alpha (Homo sapiens) (UniProt Q07869) (assay: qHTS assay for small molecule agonists of the peroxisome proliferator-activated receptor alpha (PPARalpha) signaling pathway (AID 651778; also: % of control where 0% means no effect)). Details: PathHunter PPARalpha complementation, chemiluminescence, 6 h; max response: stronger effect = higher value.
Sequence of Peroxisome proliferator-activated receptor alpha (Homo sapiens) (Q07869 whole entry, looked up): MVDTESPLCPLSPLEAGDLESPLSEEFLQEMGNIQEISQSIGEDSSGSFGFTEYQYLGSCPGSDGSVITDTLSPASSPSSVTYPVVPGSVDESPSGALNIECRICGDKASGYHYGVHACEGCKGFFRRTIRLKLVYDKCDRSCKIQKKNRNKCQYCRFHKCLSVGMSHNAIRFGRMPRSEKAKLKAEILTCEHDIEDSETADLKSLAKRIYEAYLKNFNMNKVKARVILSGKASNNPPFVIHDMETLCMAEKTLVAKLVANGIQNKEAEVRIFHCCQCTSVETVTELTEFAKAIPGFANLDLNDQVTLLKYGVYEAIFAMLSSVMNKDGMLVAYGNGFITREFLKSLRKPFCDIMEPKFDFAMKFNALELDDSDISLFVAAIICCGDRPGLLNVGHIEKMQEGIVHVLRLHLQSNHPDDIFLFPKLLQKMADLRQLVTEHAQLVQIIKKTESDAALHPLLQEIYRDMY
Summary of the method: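 Cells plated at 2,000/well and held overnight at 37 C, 5% CO2, then compound added by pin tool for 6 hr; after PathHunter detection reagent and 60 min at room temperature, chemiluminescence from enzyme complementation was read.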

Row | Compound | max response
1 | C=C(C)[C@H]1Cc2c(ccc3c2O[C@@H]2COc4cc(OC)c(OC)cc4[C@@H]2C3=O)O1 | 7.18%
2 | Nc1ccncc1 | 0.27%
3 | C[C@@H]1O[C@@H](O[C@H]2C[C@@H](O)[C@]3(CO)[C@H]4[C@H](O)C[C@]5(C)[C@@H](C6=CC(=O)OC6)CC[C@]5(O)[C@@H]4CC[C@]3(O)C2)[C@H](O)[C@H](O)[C@H]1O | -0.456%
4 | NCC(O)c1ccc(O)cc1 (configuration not stated) | -2.88%
5 | CCCC(C)(COC(N)=O)COC(=O)NC(C)C (configuration not stated) | -0.746% and -1.22%
6 | O=c1[nH]c2ccccc2n1C1CCN(CCCC(c2ccc(F)cc2)c2ccc(F)cc2)CC1 | -0.751%
7 | CNCC(O)c1ccc(O)cc1 (configuration not stated) | -4.08%

Source: PubChem BioAssay (NCATS)
